Laboratory results: PubChem BioAssay AID1259418 (Broad Institute, 2018)
Out of some 3,400 compounds screened, about 840 (25%) were called active. Another 11% or so got no clear call; they are omitted. The list is a sample of the results. Results with a measured potency or affinity are listed apart. A number with no mark means an inactive call.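 How the source made its calls: active means fitted half-maximal concentration of signal decrease at or below twice the sample's top tested concentration; inconclusive means flat curve between -70 and -30 percent, or poor fit; inactive means flat within 30 percent, signal rise, or potency above limit.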

Assay: T. gondii growth inhibition with IFN-gamma, dose response, cell-based, ME49Luc, HeLa, luciferase, 72 h (AID 1259418)
Conditions: T. gondii ME49Luc in IFN-y HeLa, stronger effect = lower value, -100% = high-dose IFN-γ control wells; at 19.5 µM unless noted
Molecule `Cc1ccc(-c2coc(-c3ccc(NC(=O)COc4ccc(F)cc4)cc3)n2)cc1` has a max activity of -52.1% [at 0.68 µM]. `O=C(NCc1ccc(F)cc1)Nc1ccc(-c2nc(-c3ccccc3)co2)cc1` gave a max activity of 16.3% [at 1.35 µM]. Work on `CCOC(=O)C1CCN(C(=O)c2ccc(-c3csc(C4CC4)n3)cc2)CC1` yielded a max activity of 40.1%. With `COc1ccc(C(=O)N2CCC(C(=O)NCCc3csc(-c4ccccc4)n3)CC2)cc1` the max activity was 12.2% [at 0.16 µM]. Molecule `COc1cccc(C(=O)N2CCC(C(=O)NCCc3csc(-c4ccccc4)n3)CC2)c1` has a max activity of -23.1%. Work on `COc1ccc(-c2nc(N3CCN(c4cccc(C)c4)C(C)C3)c3ccccc3n2)cc1` (stereo not given) yielded a max activity of 60.7%. Molecule `Cc1ccc(-c2nc(Cn3nnc(-c4nc(-c5ccc(C(F)(F)F)cc5)no4)c3C)c(C)o2)cc1` has a max activity of 11.8% [at 0.35 µM]. `CCc1nc(OCC(=O)Nc2ccccc2C)c2ccccc2n1` showed a max activity of 13% [at 0.16 µM]. For `O=C(CCC1N=C2c3ccccc3N=C(SCc3ccccc3Cl)N2C1=O)NCc1ccco1` (stereo not given), the max activity was 35.4% [at 10 µM]. `CCOC(=O)c1ccc(NC(=O)Nc2ccc(-c3nc(-c4ccc(C)cc4C)co3)cc2)cc1` gave a max activity of 15.1% [at 0.16 µM]. With `CCOc1ccc(NC(=O)Nc2ccc(-c3nc(-c4ccccc4)co3)cc2)cc1` the max activity was 55.1%. For `COc1ccc2c(c1)NC1(CCN(C(=O)c3ccc(Br)o3)CC1)c1cccn1-2`, the max activity was 8.21% [at 0.35 µM]. `CC(C)(C)NC1=NCCNC12CCN(S(=O)(=O)c1ccc3c(c1)CCCC3)CC2` gave a max activity of -19.2% [at 0.35 µM]. `COc1ccc(NC(=O)Nc2ccc(-c3nc(-c4ccccc4)co3)cc2)c(OC)c1` gave a max activity of 53.6% [at 10 µM]. Molecule `O=C(CC(F)(F)F)N1C[C@@H]2[C@H](c3ccccc31)[C@H](CO)N2CC1CCOCC1` has a max activity of 54.6%. In the case of `Cc1oc(-c2ccccc2Cl)nc1Cn1c(=O)c2cccnc2n(-c2ccccc2)c1=O`, the max activity is reported as 6.15% [at 5 µM]. For `O=C(CCC1Nc2c3ccccc3nc(=S)n2C1=O)N1CCN(c2ccccc2F)CC1` (stereo not given), the max activity was 35.9%. In the case of `O=C(CC1Nc2c3ccccc3nc(=S)n2C1=O)N1CCN(c2cccc(C(F)(F)F)c2)CC1` (stereo not given), the max activity is reported as 105%. In the case of `COc1ccccc1CNC(=O)CCC1Nc2c3ccccc3nc(=S)n2C1=O` (stereo not given), the max activity is reported as 15% [at 2.6 µM]. For `Cc1ccc(Cl)cc1N1CCN(C(=O)CC2Nc3c4ccccc4nc(=S)n3C2=O)CC1` (stereo not given), the max activity was 25.8% [at 0.35 µM]. In the case of `COc1cccc(N2CCN(C(=O)CC3Nc4c5ccccc5nc(=S)n4C3=O)CC2)c1` (stereo not given), the max activity is reported as 50.6%. In the case of `Cc1ccc(C)c(N2CCN(C(=O)CC3Nc4c5ccccc5nc(=S)n4C3=O)CC2)c1` (stereo not given), the max activity is reported as 190% [at 10 µM]. For `Cc1cccc(-c2nc(Cn3nnc(-c4nc(-c5ccc(OC(F)(F)F)cc5)no4)c3C)c(C)o2)c1`, the max activity was -4.39% [at 0.35 µM]. `Cc1oc(-c2cccc(Cl)c2)nc1CSc1nc2c(c(=O)[nH]1)CN(Cc1ccccc1)CC2` gave a max activity of 20.2% [at 0.35 µM]. Work on `CCCc1cc(C2CCCN2C(=O)c2cc(C(F)(F)F)nn2C)no1` (stereo not given) yielded a max activity of 13.3% [at 0.16 µM]. Molecule `COc1ccc(CNc2nc(SCc3ccccc3F)nc3ccccc23)cc1` has a max activity of 8.85% [at 0.68 µM]. In the case of `Clc1ccccc1CSc1nc(NCCc2ccccc2)c2ccccc2n1`, the max activity is reported as 13.2% [at 5 µM]. `Fc1ccccc1CSc1nc(NCc2ccco2)c2ccccc2n1` gave a max activity of 15% [at 2.6 µM]. For `Clc1ccc(CNc2nc(SCc3ccccc3Cl)nc3ccccc23)cc1`, the max activity was -19% [at 10 µM]. In the case of `Cc1nc(N2CCOCC2)nc2c1CCN(C(=O)C1CC1)CC2`, the max activity is reported as 58.7%. Molecule `Clc1ccc(-n2ncc3c(NC4CCCCCCCCCCC4)ncnc32)cc1` has a max activity of -21.9% [at 10 µM]. With `COC(=O)CC(=O)Nc1ccc(-c2nc(-c3ccc(C)cc3C)co2)cc1` the max activity was 87.6%. Molecule `Cc1ccccc1C(=O)Nc1ccc(-c2nc(-c3ccccc3)co2)cc1` has a max activity of 95.8% [at 10 µM]. Work on `COc1cc(C(=O)Nc2ccc(-c3nc(-c4ccccc4)co3)cc2)cc(OC)c1OC` yielded a max activity of -19.1% [at 0.16 µM]. With `COc1ccccc1NC(=O)Nc1ccc(-c2nc(-c3ccc(C)cc3)co2)cc1` the max activity was -11.4% [at 0.35 µM]. For `Cc1ccc(-c2coc(-c3ccc(NC(=O)c4ccccc4C)cc3)n2)cc1`, the max activity was 104%. `Cc1cc(C)c2c(=O)n(Cc3nc(-c4ccccc4Cl)oc3C)c(=O)n(-c3ccccc3)c2n1` showed a max activity of -23.7% [at 10 µM]. Work on `Cc1ccc(-c2coc(-c3ccc(NC(=O)Nc4cccc(F)c4)cc3)n2)cc1` yielded a max activity of -17.7% [at 0.35 µM]. `Cc1ccc(S(=O)(=O)Nc2ccc(-c3nc(-c4ccc(C)c(C)c4)co3)cc2)cc1` showed a max activity of 33.8% [at 10 µM]. Molecule `Cc1oc(-c2cccc(Cl)c2)nc1Cn1nnc(-c2nc(-c3cccnc3)no2)c1C` has a max activity of 8.12% [at 10 µM]. For `C/C=C/c1ccc(C2[C@H]3CNC[C@@H]2N3Cc2cc(F)ccc2F)cc1` (stereo not given in full), the max activity was 24.5% [at 10 µM]. `COCCCN=C(Nc1ccc(C(=O)O)cc1)N1CCN(c2ncnc3ccccc23)CC1` showed a max activity of 14.9%. For `Cc1ccc(-n2ncc3c(NCCCN4CCCC4=O)ncnc32)c(C)c1`, the max activity was 50%. Molecule `CCc1ccccc1Nc1ncnc2c1cnn2-c1cccc(C)c1` has a max activity of 24.1% [at 10 µM]. In the case of `Clc1cccc(CNc2ncnc3c2cnn3-c2ccccc2)c1`, the max activity is reported as 95.5% [at 10 µM]. For `Cc1cccc(-n2ncc3c(NCCCn4ccnc4)ncnc32)c1`, the max activity was 38.7% [at 5 µM]. In the case of `Cc1cccc(-n2ncc3c(NCCc4ccccc4)ncnc32)c1`, the max activity is reported as -21.4% [at 0.35 µM]. Work on `C=CCNc1ncnc2c1cnn2-c1ccc(C)cc1C` yielded a max activity of 27.6% [at 5 µM]. `COc1ccc(CCNc2ncnc3c2cnn3-c2cccc(C)c2)cc1OC` showed a max activity of 11.8% [at 1.35 µM]. In the case of `Cc1cccc(Nc2ncnc3c2cnn3-c2ccc(C)cc2C)c1`, the max activity is reported as -13.4% [at 10 µM]. Work on `Clc1ccc(-n2ncc3c(NCCc4ccccc4)ncnc32)cc1` yielded a max activity of 36%. `COC(=O)CC(=O)Nc1ccc(-c2nc(-c3ccccc3)co2)cc1` showed a max activity of 102%. Work on `COc1ccc(NC(=O)Nc2ccc(-c3nc(-c4ccccc4)co3)cc2)cc1Cl` yielded a max activity of 10%. For `NC(=O)CN1CCOCCOCCN(CC(N)=O)CCOCC1`, the max activity was 36.3% [at 10 µM]. `COc1ccc(-c2nc3c(s2)CN(C(=O)Nc2ccccc2C)CC3)cc1OC` showed a max activity of -11.5% [at 0.35 µM]. In the case of `C/C=C/c1ccc(C2[C@H]3CNC[C@@H]2N3Cc2ccc3c(c2)OCO3)cc1` (stereo not given in full), the max activity is reported as 24%. `Cc1ccc(S(=O)(=O)N2[C@@H]3CNC[C@H]2C3c2ccc(/C=C/c3ccccc3)cc2)cc1` (stereo not given in full) showed a max activity of 32.9% [at 10 µM]. In the case of `O=C(CCC1Nc2c3ccccc3nc(=S)n2C1=O)NC1CC1` (stereo not given), the max activity is reported as -17.9% [at 1.35 µM]. Molecule `C/C=C/c1ccc([C@H]2[C@@H](C#N)N(C(=O)NC3CCCCC3)[C@H]2CO)cc1` has a max activity of -14% [at 2.35 µM]. In the case of `COc1cccc(-c2ccc(C3[C@H]4CNC[C@@H]3N4C(=O)NC3CCCCC3)cc2)c1` (stereo not given in full), the max activity is reported as 32.8% [at 10 µM]. `COc1ccc(N2CCN(c3nc(-c4ccc(Cl)cc4)nc4ccccc34)CC2)cc1` gave a max activity of 25.6%. `CCOC(=O)C1CCN(C(=O)c2ccc(-c3csc(CC)n3)cc2)CC1` showed a max activity of 201% [at 10 µM]. `C/C=C/c1ccc(C2[C@H]3CNC[C@@H]2N3S(=O)(=O)c2ccccc2C)cc1` (stereo not given in full) gave a max activity of 50.4%. Molecule `COc1cccc(-c2ccc(C3[C@H]4CNC[C@@H]3N4CC3CCCCC3)cc2)c1` (stereo not given in full) has a max activity of 25.6% [at 10 µM]. `COc1ccccc1-c1ccc(C2[C@H]3CNC[C@@H]2N3S(=O)(=O)c2ccc(F)cc2)cc1` (stereo not given in full) gave a max activity of 43.5%. `Cn1cnc(S(=O)(=O)N2C[C@@H]3N[C@H](C2)C3c2ccc(-c3ccccc3F)cc2)c1` (stereo not given in full) showed a max activity of 25.3% [at 10 µM]. With `N#Cc1ccc(-c2ccc(C3[C@@H]4CN(S(=O)(=O)c5ccc(F)cc5)C[C@H]3N4)cc2)cc1` (stereo not given in full) the max activity was 13.9%. `CCOc1ccc(-c2nc3c(s2)CN(S(=O)(=O)Cc2ccccc2)CC3)cc1` gave a max activity of -19.9% [at 0.16 µM]. `NC(=O)C1(N2CCCCC2)CCN(c2ncc(NC(=O)c3ccc(Cl)cc3)cc2C(=O)O)CC1` showed a max activity of -11.3% [at 10 µM]. `Cc1ccc(-c2nc(CSc3nc4c(c(=O)[nH]3)CN(C(C)C)CC4)c(C)o2)cc1` showed a max activity of -15.7%. Molecule `Cc1ccc(C)c(-c2coc(-c3ccc(NC(=O)Nc4ccc(F)cc4F)cc3)n2)c1` has a max activity of -11.8% [at 2.6 µM]. Work on `COc1ccc(CNC(=O)CC2Nc3c4ccccc4nc(=S)n3C2=O)cc1` (stereo not given) yielded a max activity of 22.9% [at 0.16 µM]. Work on `CCc1ccc(-c2noc(-c3nnn(Cc4nc(-c5ccc(OC)cc5)oc4C)c3C)n2)cc1` yielded a max activity of -11.2% [at 1.35 µM]. Work on `CCc1nc(OCC(=O)Nc2c(C)cccc2C)c2ccccc2n1` yielded a max activity of 19.2% [at 0.35 µM]. Molecule `Cc1ccc(C2=NC3(CCN(CC(=O)Nc4cccc(C)c4)CC3)NC2=O)cc1` has a max activity of -9.18% [at 5 µM].
